Hits are enriched below; roughly 2.8% of the tested compounds scored in any of these assays.
POLI inh: blocks human DNA polymerase iota activity | Q9UNA4 | 1% of 390,000 active | Potency, µM (doses to about 115 µM), most hits filed as inhibitors | Pol iota fluorescent replication assay, 10 min | AID 588590
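Pol iota at 10 nM preincubated 15 min with compounds at room temperature; reaction started with fluorescent substrate, 50 nM final. Fluorescence read kinetically at 0 and 10 min; buffer-only wells as negative control.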
WRN helicase inh: inhibitors of human WRN helicase; Q14191; 0.46% of 360,000 active; WRN helicase unwinding, fluorescent forked duplex, kinetic; Potency, µM (titrated, usually from 114 µM), actives largely listed as inhibitors; note: nearly all actives have a fitted effect of over 55% in size
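WRN at 20 nM final was preincubated with compound for 15 min at room temperature; reaction started with 100 nM forked duplex oligonucleotide carrying fluorophore and quencher plus 2 mM ATP (final). Unwinding followed kinetically by red fluorescence (ex 525/em 598 nm).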
POLB inh: blocks human DNA polymerase beta activity; Potency, µM (doses to about 114 µM), actives largely listed as inhibitors; Pol beta primer extension/strand displacement, fluorescence kinetic; 1.3% of 340,000 active
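Human Pol beta at 10 nM; strand-displacement substrate 50 nM final. Compound exposure 15 min at room temperature before start, reaction 10 min at room temperature.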
Pol eta inh: inhibitors of human DNA polymerase eta; 1.2% of 390,000 active; recombinant Pol eta, fluorescent DNA replication assay; AID 588591; Q9Y253; Potency, µM (top dose mostly 114 µM), usual class: inhibitors
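Pol eta (10 nM) was preincubated with compounds for 15 min at room temperature, after which fluorescent replication substrate (50 nM final) was added to start the reaction. Fluorescence was read kinetically at 0 and 10 min.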
Pol kappa inh: blocks human DNA polymerase kappa activity; purified Pol kappa, fluorescent DNA synthesis assay, 10 min; Potency, µM (series often up to 107 µM), actives largely listed as inhibitors; 0.53% of 400,000 active; AID 588579
Target sequence (Q9UBT6 whole entry, looked up): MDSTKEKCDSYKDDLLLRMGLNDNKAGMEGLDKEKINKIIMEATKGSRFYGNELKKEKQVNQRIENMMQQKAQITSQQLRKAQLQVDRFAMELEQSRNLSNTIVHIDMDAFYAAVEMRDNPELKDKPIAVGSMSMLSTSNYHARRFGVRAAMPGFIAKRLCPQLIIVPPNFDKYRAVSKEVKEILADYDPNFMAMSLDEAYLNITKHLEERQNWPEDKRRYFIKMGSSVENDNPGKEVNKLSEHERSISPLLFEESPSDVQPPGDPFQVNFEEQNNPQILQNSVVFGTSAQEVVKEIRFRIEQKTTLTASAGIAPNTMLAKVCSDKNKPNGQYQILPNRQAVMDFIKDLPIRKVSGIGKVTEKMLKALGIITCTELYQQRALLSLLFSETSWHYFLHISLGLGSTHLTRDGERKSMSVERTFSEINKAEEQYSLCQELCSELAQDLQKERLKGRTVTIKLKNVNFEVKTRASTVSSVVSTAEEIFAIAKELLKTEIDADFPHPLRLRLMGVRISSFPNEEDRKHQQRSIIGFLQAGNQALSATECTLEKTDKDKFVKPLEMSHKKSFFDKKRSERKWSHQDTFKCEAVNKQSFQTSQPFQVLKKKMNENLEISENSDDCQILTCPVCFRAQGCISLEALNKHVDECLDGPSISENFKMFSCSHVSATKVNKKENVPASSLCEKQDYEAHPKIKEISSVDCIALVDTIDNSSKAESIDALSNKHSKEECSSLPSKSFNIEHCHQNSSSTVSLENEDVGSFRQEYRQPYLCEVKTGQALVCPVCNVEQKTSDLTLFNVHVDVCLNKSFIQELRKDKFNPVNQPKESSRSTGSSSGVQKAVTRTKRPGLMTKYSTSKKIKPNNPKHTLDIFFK
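Enzyme at 10 nM met test compounds for 15 min at room temperature. Substrate addition (50 nM final) began the reaction, which was monitored by fluorescence at 0 and 10 min.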
PI5P4Ka inh: inhibitors of human PI5P4K alpha; max response, %; PI5P4Kalpha enzyme, ADP-Glo luminescence, 60 min; stronger effect = lower value; 1.2% of 330,000 active; active = max response of -50% or lower; inconclusive = between -30% and -50%; inactive = -30% or higher; note: value at the top dose of about 77 µM
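Compounds were pin-transferred onto PI5P4Kalpha and substrate in HEPES pH 7.4 buffer with EGTA, CHAPS and 5% DMSO. ATP (5 microM final) started the reaction, which ran 60 minutes at room temperature before ADP-Glo detection.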
Each line names hits and unclear results; the compound was inactive in the other large screens; ! = not active in a repeat. Unless noted, calls come from the whole dose curve; as a rule, active = well fitted curve in the direction sought with a large enough effect; inconclusive = small, poorly fitted or top-dose-only effect, or another doubt; inactive = no such curve, though single readings can be large; an effect the other way counts as inactive or inconclusive.

CCOC(=O)C1CCN(C(=O)CCc2nnc3ccc(NCc4ccco4)nn23)CC1	POLI inh inconclusive, Pol eta inh 44.7µM
Cc1cc(OCC(=O)Nc2cc(-c3nc4ncccc4o3)ccc2C)ccc1Cl	Pol eta inh 79µM (no result: WRN helicase inh, PI5P4Ka inh)
Cc1ccc(CSCCNC(=O)CN(c2cc(C)ccc2C)S(C)(=O)=O)cc1	none
O=C1/C(=C\c2ccco2)SC(=S)N1c1ccccc1	POLI inh inconclusive, POLB inh 28.2µM, Pol eta inh inconclusive
COc1ccc(CNc2ccc3cc(S(=O)(=O)N4CCCCC4)ccc3n2)cc1	none (no result: WRN helicase inh, PI5P4Ka inh)
Cc1cccc(C)c1NC(=O)C1c2ccccc2OCC(=O)N1C1CC1 (stereo unspecified)	none (no result: POLI inh, POLB inh, Pol eta inh, Pol kappa inh)
Cc1ccc(NC(=O)CN(C)CC(=O)Nc2cccc(F)c2)cc1S(=O)(=O)N1CCCCCC1	none
COc1ccc(CCN2C(=O)/C(=C\c3ccco3)SC2=S)cc1OC	POLI inh inconclusive, POLB inh 28µM
Cc1cccc(NC(=O)CN2C(=O)CSc3ccc(S(=O)(=O)N4CCCC4)cc32)c1C	none (no result: WRN helicase inh, PI5P4Ka inh)
O=C(CSc1nc2ccc(Cl)cc2[nH]1)NCc1ccco1	WRN helicase inh inconclusive
COc1ccc([C@H]2CC(=O)c3c(O)cc(O)cc3O2)cc1O	none
COc1cc(/C=N/NC(=O)c2cc3ccccc3cc2O)ccc1OCCN1CCCCC1	POLI inh inconclusive, POLB inh 79.4µM
O=[N+]([O-])c1cccnc1SCc1ccccc1	none
COc1ccc(C2=C(C)C(N3CCC(C(=O)Nc4ccccc4F)CC3)=NS2(=O)=O)cc1	POLI inh inconclusive, POLB inh 22µM (no result: WRN helicase inh, Pol eta inh, PI5P4Ka inh)
Cc1ccc(N=Nc2ccc3ccccc3c2O)cc1	WRN helicase inh inconclusive
CC(=O)Nc1cccc(NC(=O)Nc2cccc3ccccc23)c1	POLI inh inconclusive, POLB inh 50µM
CCOC(=O)c1c(NC(=O)C2C3C=CC(C3)C2C(=O)O)sc2c1CC(C)CC2 (stereo unspecified)	none
COc1ccc(Cl)cc1NC(=O)CCN1CCN(C)CC1	none
COc1ccc(NC(=S)NNC(=S)Nc2cccc(C(F)(F)F)c2)cc1	WRN helicase inh inconclusive, PI5P4Ka inh -78.0
Cc1ccc(N=Nc2c(O)ccc3n[nH]nc23)cc1	PI5P4Ka inh -60
CC(=O)n1cc(/C=N/NC(=O)c2sc(C)nc2C)c2ccccc21	POLI inh 11.2µM, POLB inh 17.8µM, Pol kappa inh inconclusive
Cc1ccc(/C=C2\S/C(=N/S(=O)(=O)c3cccs3)NC2=O)cc1	POLI inh 39.8µM, WRN helicase inh 50.1µM, Pol eta inh 25.1µM, PI5P4Ka inh -59.2
Cc1ccc2ccc3cc(C(=O)N4CCN(c5ccccc5F)CC4)nc3c2[nH]1	Pol eta inh inconclusive (no result: WRN helicase inh, PI5P4Ka inh)
CC(C)S(=O)(=O)C1=NSC2=NC(=O)/C(=C\c3ccc(OC(=O)c4ccco4)cc3)C(=N)N21	Pol eta inh inconclusive, PI5P4Ka inh -76
COc1cc(/C=C/[N+](=O)[O-])ccc1OCc1cccc(C(=O)O)c1	POLI inh inconclusive, WRN helicase inh 20µM, POLB inh 31.6µM, Pol eta inh 31.6µM, Pol kappa inh 25.1µM, PI5P4Ka inh -54.6
Cc1cccc(Oc2cc([N+](=O)[O-])cc3c2C(=O)Nc2ccccc2O3)c1	POLI inh 79.4µM, POLB inh inconclusive, Pol eta inh inconclusive, PI5P4Ka inh inconclusive
COCCCn1c(-c2ccco2)nc2ccccc2c1=O	none
CCOC(=O)c1ccc(NC(=O)CSc2nnc(-c3ccncc3)n2-c2ccccc2)cc1	POLB inh 2.24µM (no result: WRN helicase inh, PI5P4Ka inh)
COc1cccc(CNC(=O)c2nnn(CC(=O)Nc3ccc4c(c3)OCO4)c2N)c1	POLB inh inconclusive
Cc1cc(OCC(=O)Nc2ccc(C(=O)OC3CCCCC3)cc2)ccc1Cl	none (no result: WRN helicase inh, Pol eta inh, PI5P4Ka inh)
COc1cc(/C=N/NC(=O)c2ccncc2)ccc1OCCN1CCCCC1	POLI inh inconclusive, POLB inh inconclusive, Pol kappa inh inconclusive
COc1cc([N+](=O)[O-])cc(/C=N/NC(=O)C(C)Nc2cccc3ccccc23)c1O (stereo unspecified)	Pol eta inh inconclusive, PI5P4Ka inh -50.3
N=C1/C(=C\c2ccc(OC(=O)c3ccco3)cc2)C(=O)N=C2SC(N3CCCCC3)=NN12	POLI inh inconclusive, Pol eta inh inconclusive, Pol kappa inh inconclusive, PI5P4Ka inh -52
CCOc1ccc(/C=C2\SC(=S)NC2=O)cc1OC	PI5P4Ka inh -78
CN(C)S(=O)(=O)Oc1ccsc1C(=O)Nc1ccc(Cl)c(Cl)c1	Pol eta inh inconclusive
Cc1ccc(C)n1C1CCS(=O)(=O)C1 (stereo unspecified)	none
Cc1ccc(S(=O)Cc2ccc(C(=O)NC3CCCCCC3)o2)cc1 (stereo unspecified)	none (no result: WRN helicase inh, PI5P4Ka inh)
CCCCCCCC#Cc1ccccc1/C=N/S(=O)c1ccc(C)cc1 (stereo unspecified)	PI5P4Ka inh -100.0
N[C@@H](CCCP(=O)(O)O)C(=O)O	none (no result: POLI inh, WRN helicase inh, POLB inh, Pol eta inh, PI5P4Ka inh)
COc1ccc(S(=O)(=O)N(CC(C)C)C2CCS(=O)(=O)C2)cc1OC (stereo unspecified)	WRN helicase inh inconclusive (no result: POLB inh)
Cc1cc(C)c(C)c(S(=O)(=O)ON2C(=O)c3ccccc3C2=O)c1C	WRN helicase inh inconclusive
O=C(Nc1cccc(C2=NCCN2)c1)Nc1cccc(C2=NCCN2)c1	Pol eta inh 22.4µM, Pol kappa inh 7.52µM (no result: POLB inh)
N#CC1=C2SCN(Cc3ccccc3)CN2C(=O)CC1c1ccc2c(c1)OCO2 (stereo unspecified)	POLB inh 45µM, PI5P4Ka inh -58
COc1ccc(-c2nc3ccc(N4CCCC4)cc3c(=O)[nH]2)cc1OC	POLI inh inconclusive, WRN helicase inh inconclusive, POLB inh 40µM, Pol eta inh inconclusive
Cc1cc(C)nc(NC(=O)CSc2nn(-c3ccccc3)c(=S)s2)n1	POLI inh inconclusive, WRN helicase inh inconclusive, POLB inh 40µM
CN(Cc1ccsc1)C(=O)Cn1cc(Br)ccc1=O	POLI inh 22.4µM
CCc1nnc(N/N=C/c2cccs2)n1N	POLI inh 22µM
COc1ccc(C2=CC3=C(Br)C(=O)C(C)(OC(=O)c4ccco4)C(=O)C3=CO2)cc1 (stereo unspecified)	POLI inh 18µM, WRN helicase inh 45µM, POLB inh 20µM, Pol eta inh inconclusive, Pol kappa inh 79µM, PI5P4Ka inh -74
CCOc1ccc(C2C(C#N)=C(N)SC(N)=C2C#N)cc1OCC	PI5P4Ka inh -51
Cc1ccc(C(=O)/C=C/C(=O)c2ccc(C)cc2)cc1	PI5P4Ka inh -53
COc1ccc(N2CCN(C(CNC(=O)C(=O)NCc3ccc4c(c3)OCO4)c3ccco3)CC2)cc1 (stereo unspecified)	Pol eta inh inconclusive
CC(NC(=O)COC(=O)c1cn(-c2ccccc2)nc1-c1cccs1)c1ccccc1 (stereo unspecified)	POLI inh inconclusive, Pol eta inh 79.4µM (no result: PI5P4Ka inh)
